These results are taken from PubChem BioAssay (EPA / NIEHS).

The source made the active and inactive calls. The calls were made as follows: active = hit-call score of the fitted dose curve at least 0.9, where 1 is the maximum; inactive = score below 0.9.

Read-out in the assay: Cytochrome P450 4A22 (Homo sapiens) (UniProt Q5TCH4)
The assay can be described thus: LTEA_HepaRG_CYP4A22: Life Technologies and Expression Analysis (LTEA) Assay for Cytochrome P450 4A22 (CYP4A22) using HepaRG (AID 2283495). The conditions noted are these: mRNA level, 48 h; actives raise or lower the signal. As for the experimental part: LTEA_HepaRG is a cell based, multiplexed-readout assay that uses HepaRG, a human liver cell line, with measurements taken at 48 hours after chemical dosing on a 96-well plate.LTEA_HepaRG_CYP4A22 is one of 102 assay component(s) measured in the LTEA HepaRG cell culture assay. It is a marker of NR mediated metabolism.Data from the assay component LTEA_HepaRG_CYP4A22 was analyzed into 1 endpoint. This assay endpoint, LTEA_HepaRG_CYP4A22, was analyzed with bidirectional fitting relative to DMSO as the negative control and baseline of activity. Using a type of inducible reporter, measures of mRNA induction for gain or loss-of-signal activity can be used to understand regulation of transcription factor activity. To generalize the intended target to other relatable targets, this assay endpoint is annotated to the cyp intended target family, where the subfamily is xenobiotic metabolism.
A total of 1060 chemcials from the ToxCast library were tested in eight-point concentration-response experiments. Cell culture and cytotoxicity assays were conducted at Thermo Fisher Scientific's Custom Services facility (Madison, WI). A single lot of human HepaRG cells (Thermo Fisher Scientific, Frederick, MD) was used for the cell culture experiments. 96-well format collagen type I coated plates of human HepaRG cells were prepared using established methods. Briefly, cryopreserved HepaRG cells were thawed, plated at a density of approximately 100,000 cells/well in HepaRG Thaw, Plate, and General Purpose media (HPRG770, Thermo Fisher Scientific), and incubated for 48 hours. 0.5% DMSO was selected as vehicle control to balance the requisite need of DMSO in HepaRG cultures to maintain differentiation (for example, baseline metabolism, proportions of hepatocytes vs. cholangiocytes), while enabling further hepatic receptor pathway activation (for example, PXR and CAR) in response to chemical exposure. 48 hours after plating, the culture medium was replaced with HepaRG Serum-Free Incudtion Media. Cells were exposed to each test chemical in duplicate and maintained in CO2 incubators for another 48 hours. Chemical plates were thawed to room temperature and 200x concentrations of treatment groups were prepared. 8-point conentration-reponse curves were made with the highest exposure at 100 uM, followed by half-log dilutions, all in 0.5% DMSO. Each test plate contained variouse controls, induction positive controls (1mM phenobarbital), cytotoxicity positive controls ([…] aflatoxin B1), vehicle controls (0.5% DMSO), and total lysis controls (0.5% DMSO). Cell morphology images were taken using an Essen IncuCyte FLR automated microscope, with six 96-well plates imaged in about 24 minutes. Images were captured and exported and JPEG files. Spent culture media was transfered to black-well plates for the LDH assay, and remaining media was sorted at -80 C for later use. Cells were treated with RLT buffer and frozen until shipped for gene expression analysis. Total RNA was isolated from the cell suspension in 75 uL of Buffer RLT (Qiagen, Germantown, MD 20874) by Quintiles/Expression Analysis (Durham, NC) using a custom isolation procedure. Total RNA from each plate well was transferred to a preamplification plate. Fluidigm's 96.96 Dynamic ArrayTM (Fluidigm, Amsterdam, the Netherlands) technology was used for gene expression analyses by quantitative reverse transcription polymerase chain reaction (qRT-PCR, performed by Quintiles/Expression Analysis, Durham, NC)89. Standard TaqManTM Assays (Applied Biosystems/ThermoFisher Scientific, Foster City, CA) were used to assess the expression of 93 genes selected based on their selectivity and sensitivity to important hepatic receptors known to be modulated by environmental chemicals; importance in human hepatocyte functionality; and hepatotoxicity. […]
`CCCCCCC(=O)O`: the molecule was classed as inactive.

Take `O=C(O)c1ccccc1C(c1ccc(O)cc1)c1ccc(O)cc1`: the molecule was called inactive. The same measure, in the same setting: as for `CCC(C)(C)C1CCC(O)CC1` (stereo not given), the entry is “inactive”.

Broadly, the AC50 is the concentration giving half of the maximal activity seen. With `CCN(CC)CCNc1ccc(CNC=O)c2sc3ccc(OC)cc3c(=O)c12`, the half-maximal activity concentration (AC50) was 25.7 µM (active). In the case of `CCCCCCCCOC(=O)CCCCCCCCC(=O)OCCCCCCCC`, the molecule was called inactive. As for `CC#C[C@]1(O)CC[C@H]2[C@@H]3CCC4=CC(=O)CCC4=C3[C@@H](c3ccc(N(C)C)cc3)C[C@@]21C`, the AC50 is 24.2 µM (active). In the case of `CC(=O)CC(C)(C)O`, the outcome was inactive. Take `CN1CCC[C@H]1c1cccnc1`: the molecule was called inactive. Still for that read-out and setting: as for `CC(C)(C)c1cccc(C(C)(C)C)c1O`, the entry is “inactive”; as for `Oc1cc2ccccc2c2ccccc12`, “inactive”.

On to `ClC1=C(Cl)C(Cl)(Cl)C(Cl)=C1Cl`, for which the molecule was classed as inactive.

Regarding `N#C[C@@H]1CC(F)(F)CN1C(=O)CNC1CC2CCC(C1)N2c1ncccn1` (stereo not given in full), the molecule was called inactive. On the same count and under the same terms, to `C[C@@H]1C[C@H]2[C@@H]3CCC4=CC(=O)C=C[C@]4(C)[C@@]3(F)[C@@H](O)C[C@]2(C)[C@@]1(O)C(=O)COP(=O)(O)O` belongs “inactive”; to `COC(=O)CCCCC(=O)OC`, “inactive”. The same measure, in the same setting: to `C=C(C)C(=O)OCCC(F)(F)C(F)(F)C(F)(F)C(F)(F)C(F)(F)C(F)(F)F` belongs “inactive”; to `OCCC(F)(F)C(F)(F)C(F)(F)C(F)(F)C(F)(F)C(F)(F)C(F)(F)C(F)(F)F`, “inactive”; to `CCC(=C(c1ccc(O)cc1)c1ccc(OCCN(C)C)cc1)c1ccccc1`, “inactive”. On to `Cc1oc(-c2ccccc2)nc1CCOc1ccc(C[C@H](Nc2ccccc2C(=O)c2ccccc2)C(=O)O)cc1`, for which the AC50 was 0.189 µM (active). In the case of `COCC(C)O` (stereo not given), the outcome was inactive. For `CCc1ccc(CCOc2ccc(CC3SC(=O)NC3=O)cc2)nc1` (stereo not given), the half-maximal activity concentration (AC50) was 84 µM (active).

For the molecule `CCCOC(=O)c1ccc(O)cc1`, the call was inactive. Same read-out and setting: as for `Oc1cccc(O)c1`, the entry is “inactive”. For the molecule `CC(=O)NC1(c2cccc(F)c2)CCN(CC[C@@]2(c3ccc(Cl)c(Cl)c3)CN(c3ccccc3)C(=O)CO2)CC1`, the AC50 was 3.17 µM (active). With `Nc1cccc2c(N)cccc12`, the outcome was inactive. Consider `CCCCC(CC)COC(=O)CCCCC(=O)OCC(CC)CCCC` (stereo not given), for which the call was inactive. In the case of `c1ccc2cc3c(ccc4ccccc43)cc2c1`, the half-maximal activity concentration (AC50) was 26 µM (active). Consider `CC[C@H](c1ccc(O)cc1)[C@@H](CC)c1ccc(O)cc1`, for which the molecule was classed as inactive. Consider `Cc1cc(CCN2CCN(c3nsc4ccccc34)CC2)cc2c1NC(=O)CC2(C)C`, for which the AC50 was 58.6 µM (active). With `CCOC(=O)CC(O)(CC(=O)OCC)C(=O)OCC`, the outcome was inactive. Consider `c1ccc2c(c1)Cc1ccccc1-2`, for which the call was inactive. For the molecule `C#C[C@]1(O)CC[C@H]2[C@@H]3CCC4=CC(=O)CC[C@@H]4[C@H]3CC[C@@]21C`, the molecule was classed as inactive.

Take `CC(C)CCCCCCOC(=O)CCCCC(=O)OCCCCCCC(C)C`: the call was inactive. As to `CCCCOCCO`, the call was inactive. Take `Cc1cc(C)c(O)c(C)c1`: the result was inactive.

For `CCCCCCCC(=O)O`, the result was inactive. Still for that read-out and setting: to `OC1CCCCC1` belongs “inactive”; to `CCCCCCCCC(=O)O`, “inactive”.

Take `O=[N+]([O-])c1ccc(O)cc1`: the molecule was called inactive. On the same count and under the same terms, to `COCC(C)OCC(C)O` (stereo not given) belongs “inactive”. On to `CN1CCN(c2ccccc2/C=C2\SCCN(c3ccc(Cl)c(Cl)c3)C2=O)CC1`, for which the AC50 is 15.8 µM (active).
